# Assay outcomes from PubChem.
# A selection: hits, their analogues and other compounds. The true share with any hit is near 19%.
# IL1B secr inh – qHTS for Inhibitors of Inflammasome Signaling: IL-1-beta AlphaLISA Primary Screen; hit rate 4.7% among 360,000; activity change, % at 57.5 µM; THP-1 LPS/ATP IL-1B secretion, AlphaLISA, 16 h; stronger effect = lower value; in the data active = activity change below about -50%; inconclusive = mostly about -30% to -49%
#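 Secreted IL-1B measured by AlphaLISA bead assay after 16 h compound exposure of THP-1 cells; compounds (final up to 57.5 uM) added 1 h before LPS (250 ng/mL) and ATP (1.25 mM) stimulation; lower signal means less secretion.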
# ELG1 repair inh – qHTS screen for small molecules that inhibit ELG1-dependent DNA repair in human embryonic kidney (HEK293T) cells expressing luciferase-tagged ELG1. HEK293T ELG1-luciferase reporter, luminescence, 16 h; DNA damage induced by 5-fluorouridine. Potency, µM (titrated, usually from 46.1 µM), without a hit: at the highest dose activity change, negative = inhibition, most hits filed as inhibitors. hit rate 2.3% among 330,000; note: potency is the fitted concentration of half-maximal effect; nearly all actives have a fitted effect of over 55% in size
#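 HEK293T cells expressing luciferase-tagged ELG1 (2,000/well) received 5-Fluorouridine plus compound or DMSO for 16 hr at 37 °C. Luciferase was read by ONE-Glo luminescence after 30 min at room temperature.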
# TDP1 cell CPT – qHTS for Inhibitors of human tyrosyl-DNA phosphodiesterase 1 (TDP1): qHTS in cells in presence of CPT; chicken DT40 Tdp1-/-;hTDP1 cells + 20 nM CPT, ATP luminescence, 48 h; Potency, µM (series often up to 46.2 µM), for the others: at the highest dose activity change, negative = growth inhibition, actives largely listed as inhibitors; hit rate 12% among 420,000; AID 686979, 2013; note: potency is the fitted concentration of half-maximal effect; nearly all actives have a fitted effect of over 55% in size
#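 Chicken DT40 Tdp1-/- cells complemented with human TDP1, 400 cells/well, exposed to compounds plus 20 nM camptothecin for at least 48 h at 37 C; viability read as ATP content by CellTiter-Glo luminescence.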
# HT1080NT lethal – qHTS for induction of synthetic lethality in tumor cells producing 2HG: qHTS for the HT-1080-NT fibrosarcoma cell line | HT-1080-NT fibrosarcoma viability, CellTiter-Glo ATP luminescence, 48 h | Potency, µM (doses to about 46.1 µM), for inactives: top-dose activity, negative = less viability, hits mostly cytotoxic | hit rate 1.6% among 360,000;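 note: NT is the 2HG producing partner of a matched IDH1 knockdown line; potency is the fitted concentration of half-maximal effect; 0% = DMSO-treated cells and -100% = media-only wells without cells; nearly all actives have a fitted effect of over 55% in size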
#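 Compounds were tested in concentration-response format on HT-1080-NT cells for 48 hours at 37 degrees C. Cell viability came from CellTiter-Glo luminescence; curves were classified by r2, response magnitude and activity.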
# TDP1 cell noCPT – qHTS for Inhibitors of human tyrosyl-DNA phosphodiesterase 1 (TDP1): qHTS in cells in absence of CPT; DT40 Tdp1-/- hTDP1 cells, no CPT, ATP luminescence, 48 h; Potency, µM (doses to about 46.2 µM), inactives show at the highest dose activity change, negative = growth inhibition, hits mostly inhibitors; hit rate 15% among 420,000; note: potency is the fitted concentration of half-maximal effect; nearly all actives have a fitted effect of over 55% in size
#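 Growth of hTDP1-complemented DT40 Tdp1-knockout cells is measured by ATP luminescence after at least 48 hr compound exposure at 37 °C, with DMSO substituting for the 20 nM CPT used in the parallel screen.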
# HT1080 IDH1KD tx – qHTS for induction of synthetic lethality in tumor cells producing 2HG: qHTS for the HT-1080-IDH1KD cell line | HT-1080 IDH1 knockdown viability, ATP luminescence, 48 h | Potency, µM (series often up to 46.1 µM), inactives show at the highest dose activity, negative = toxicity, most hits filed as cytotoxic | hit rate 2% among 360,000;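 note: potency is the fitted concentration of half-maximal effect; 0% = DMSO wells and -100% = cell-free medium wells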
#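 % activity derives from luminescence (CellTiter-Glo), normalised to DMSO and no-cell wells. HT-1080-IDH1KD cells, 750/well, had 48 h compound exposure at 37 °C.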
# Active calls of the source: *; ? = inconclusive; / = no result given; [ ] = remark or other dose. Unless noted, calls come from the whole dose curve; as a rule, active = well fitted curve in the direction sought with a large enough effect; inconclusive = small, poorly fitted or top-dose-only effect, or another doubt; inactive = no such curve, though single readings can be large; an effect the other way counts as inactive or inconclusive. Unless noted, % is set by controls: 0 for no effect and ±100 for the full control effect.
SMILES,IL1B secr inh,ELG1 repair inh,TDP1 cell CPT,HT1080NT lethal,TDP1 cell noCPT,HT1080 IDH1KD tx
CCCCn1nnnc1C(c1cc2ccccc2o1)N1CCN(C(=O)OC(C)(C)C)CC1 (centres undefined),-14.9,/,?,?,?,2.9%
O=C(Nc1ccc(Cl)cc1)N1CCC(CN2CCCC2)CC1,/,/,-6.6%,/,-16.8%,/
CCOC(=O)c1sc2nc(N3CCOCC3)c3c(c2c1N)CCN(Cc1ccccc1)C3,-24.0,?,?,-0.5%,?,-3.3%
COC1OC(COCc2ccccc2)C(N)C(OCc2ccccc2)C1OCc1ccccc1 (centres undefined),?,/,?,-21.2%,?,?
CCOc1ccc(NS(=O)(=O)c2cccc(C(=O)N(C)Cc3ccco3)c2)cc1,-2.8,-7.5%,?,7.2%,?,-0.5%
Cc1ccc(-n2ncc(C(=O)N3CCN(c4ccccc4F)CC3)c2C2CCN(C(=O)OC(C)(C)C)CC2)cc1C,/,/,?,/,-18.6%,/
CCOc1ccc(CNS(=O)(=O)c2ccc(-c3coc(C)n3)cc2)cc1,/,/,?,/,18.4µM*,/
Cc1cc(Cl)ccc1C(O)c1ncc(-c2ccc(Cl)cc2)[nH]1 (centres undefined),-9.9,/,13µM*,?,?,?
Cc1cc(C)cc(N(C(=O)c2ccc(Br)o2)C2C=CS(=O)(=O)C2)c1 (centres undefined),-9.2,-14.5%,-1.3%,18.3%,?,5.8%
COCCCNC(=O)C1CCC(CNS(=O)(=O)c2ccc3c(c2)CC(C)N3C(=O)C2CC2)CC1 (centres undefined),-17.2,1.0%,-27.8%,2.8%,2.6%,-1.1%
O=C(OCC1(COC(=O)c2cccnc2)CCCC(COC(=O)c2cccnc2)(COC(=O)c2cccnc2)C1O)c1cccnc1,/,/,1.6%,/,11.9%,/
Cc1ccsc1C(=O)OCC(=O)NC1CCCCC1,18.0,/,-6.0%,11.0%,-5.0%,16.3%
CCCCS/C(N)=N/N=C/c1cc(C)ccc1O,-28.8,?,4.11µM*,?,5.17µM*,?
CCCS(=O)(=O)NC(=O)C1(C)CCN(C(=O)c2ccnc(Cl)c2)C1 (centres undefined),8.9,/,-3.5%,10.3%,0.3%,9.0%
O=C(Nc1ccc(Cl)c(C(F)(F)F)c1)c1ccncc1,-8.7,7.1%,?,-8.5%,14.6µM*,-15.5%
O=C(C[C@@H]1C[C@@H]2c3cc(NS(=O)(=O)c4ccc(F)cc4)ccc3O[C@@H]2[C@@H](CO)O1)NC1CCCCC1,-10.9,/,?,-10.2%,18.4µM*,-3.3%
CSCCC(NS(=O)(=O)c1ccc2ccccc2c1)C(=O)OCC(=O)c1ccc(C(C)C)cc1 (centres undefined),3.0,?,23.1µM*,-3.0%,16.4µM*,-14.4%
COc1ccc(S(=O)(=O)Nc2ccc(CC#N)cc2)cc1,16.4,-1.7%,-15.9%,2.0%,-13.3%,-1.0%
O=C(Nc1c(-c2ccc3c(c2)OCO3)[nH][nH]c1=O)c1cnccn1,24.1,/,-13.1%,15.4%,4.8%,19.1%
O=C(Nc1ccccc1Cl)c1cnccn1,-6.2,?,6.1%,12.6%,5.3%,1.2%
CC1(C)CC2CC(C)(CN2C(=O)COC(=O)c2cccc(O)c2)C1 (centres undefined),0.0,0.0%,-21.1%,-2.0%[9.24 µM],-4.9%,-0.4%
O=C(NNc1ncnc2sccc12)c1ccc(Cl)cc1,8.3,?,13µM*,?,9.2µM*,-0.4%
CCOC(=O)c1ccc(NC(=O)COC(=O)Cc2csc(-c3ccccc3)n2)cc1,2.8,?,5.3%,-1.2%,15.0%,12.4%
C/C(N)=C(/C#N)C(=O)COC(=O)c1cc(-c2ccc(Br)cc2)nc2ccccc12,?,?,14.6µM*,?,9.2µM*,?
CCCS(=O)(=O)NC(=O)C1(C)CCN(C(=O)Cc2ccc(F)cc2)C1 (centres undefined),7.8,/,2.7%,11.4%,7.0%,3.6%
SMILES,IL1B secr inh,ELG1 repair inh,TDP1 cell CPT,HT1080NT lethal,TDP1 cell noCPT,HT1080 IDH1KD tx
CC(=O)N/N=C/c1c(C)[nH]n(-c2ccccc2)c1=O,-0.3,-4.4%,-16.3%,-17.5%,?,-20.6%
CC(=O)Nc1cc([N+](=O)[O-])cc(NC(C)=O)c1NC(C)=O,/,/,7.08µM*,/,?,/
COc1ccc(OC)c(NC(=O)c2c(NCc3ccc(OC)c(OC)c3)sc3c2CCC3)c1,/,/,14.6µM*,/,16.4µM*,/
Fc1ccccc1CSc1ncnc2c1ncn2C1CCCCO1 (centres undefined),-8.3,/,-15.7%,-7.6%,?,-0.1%
CCOc1ccc(CCNC(=O)c2sc3nc4n(c(=O)c3c2C)CCC4)cc1,38.7,?,-21.1%,-2.6%,3.7%,0.3%
Cc1cnc(CNc2nc(-c3ccoc3)nc3ccccc23)cn1,/,/,12.9%,/,?,/
COn1c(C)c(C(C)=O)c2c3nonc3ccc21,-23.8,20.6µM*,-1.1%,-5.0%,-19.4%,3.3%
C(=Cc1cnc2ccccc2n1)c1ccc2c(c1)OCO2,-20.0,/,?,-3.1%,?,-13.3%
O=C(Nc1ccc2c(c1)CCC2)c1ncoc1-c1ccccc1F,-73.9*,?,-19.1%,8.2%,?,-5.9%
OC[C@H]1O[C@@H](n2cnc3cncnc32)[C@H](O)[C@@H]1O,/,/,0.259µM*,/,0.461µM*,/
CCOC(=O)C1=C(C)N=c2s/c(=C\c3ccc(OCC(=O)O)cc3)c(=O)n2C1c1ccccc1 (centres undefined),-22.3,-21.1%,5.6%,-6.6%,1.2%,-2.9%
CC(C)OC(=O)CSc1nc(N2CCOCC2)c2c(c1C#N)CC(C)(C)OC2,7.7,?,2.0%,-2.3%,-22.3%,-1.1%
CCOC(=O)c1c(C)[nH]c(C(=O)COC(=O)[C@H](C)N2C(=O)C3CCCCC3C2=O)c1C (some centres undefined),3.3,/,?,-6.1%,25.9µM*,-9.3%
COc1cccc(-c2nc3nc(C)cc(C)n3c2NC2CCCC2)c1,-10.7,/,?,-1.6%,?,0.6%
COc1ccccc1C(C)NC(=O)c1cc(=O)[nH]c2ccccc12 (centres undefined),-17.8,3.7%,-11.0%,-7.3%,-7.2%,16.3%
